# Source: the supplement of paper PMC6555819
# System: VDR:RXRa (NR concentration 270 nM, RXRa partner concentration 90 nM)
# Assay: PBM binding z-score (relative to random genomic background probes); higher = stronger binding; sequences stand for … in GC…GCGATTGACAGCGTAGAATGAAGG
# Experimental: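 Protein-binding microarray (Agilent 4x180K custom design, double-stranded 60-nt probes: 5' GC cap, 34-nt variable region, 24-nt constant primer region; full probe sequence given). Purified or IVT nuclear receptor:RXRα heterodimers (3:1 NR:RXRα, mostly 270:90 nM) or homodimers were incubated for 1 h in PBS with 2% milk and no ligand, then detected with Alexa488 antibodies. Fluorescence from o1-orientation probes (~5 replicates averaged) was converted to z-scores against 500 random hg19 background probes. Variable regions are seed direct-repeat (DR0–DR5) sites, all their single-nucleotide variants and half-site ablations.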
row,Sequence,PBM binding z-score
1,TGAATGGGGTTAAAGATCAGGGAACGTGGCGTCG,3.29
2,GACACAGGGTCAAGGCCAGAGTACGCGTATTGAT,4.36
3,ATCCAAAGGTCGAAGGTGAGTATACCCACCCGAA,3.15
4,GGAACGAGGGCAAAGTAGATAGCATCTGTCGACG,0.414
5,ATCGAAAGGTCGTGAGGTGCGTATACAGAAAGGC,6.03
6,CAAACTAGGTCAAGAGGTCAAATTCCGCTTCCCG,6.17
7,TAGCCTAGGTCATTCAGGGGCCAGTAGAGAAAGC,3.24
8,GATACAGGGTCAGCTAGAGGCCACAGTATGGAAA,3.76
9,ATATGTAGGTTAAGGGTCATTCTGGTTGGTTCGC,4.92
10,CCTGCTAAGTCAATGGTCAGCTAAAGCAGCTCGC,-0.304
11,CTACCAAGGTGAACAAGCTCGTTGATTACTATTC,0.121
12,TCTTGTAGATCAAAAGAGGTTAAGAAAGTGCGCT,1.72
13,CCGAGTAGGTCATGGGGCATTCAGGCAACGGTGA,2.27
14,ACCGACAGGTGATGAAGGTAACTCAGGCTATCAT,-0.148
15,AATACAGGGTCATCGTAGGCCAGGGTACGCACAG,5.25
16,CGTCCAAGGTCAAGGCCAGTGAAAGAGACTCGAA,3.69
17,TCTATTAGTTCAAGGGCAACCGACGAGTCCGTTT,2.38
18,CGAACGAGGCCATGAGTTGATAGCAAATGCCGAT,0.155
19,CCTAATGGGCCATTCAGAGGTCATTGATCATATG,4.1
20,AGCATGAGGTTACCAAAGATCAGGGAAACGCTTG,1.28

row,Sequence,PBM binding z-score
1,GCTGACGGGTCAAAGGTTATAGCATGAATAGAAT,5.27
2,CGTCCAAGGTCAAAGGTCAGTTAAGAGATGACGG,6.49
3,CTACCAAGGTGAACATGGTCGTTGATTACTATTC,1.18
4,GCATATAAGTAATACAAGGTGAAAGTCCGATTGT,0.0691
5,GTACCAAGGTGAATAGGTTGTTGATGAGTAGGCG,1.38
6,CGTCCACGGTCAGCAGGTCAGTGAAAGCGACGTG,0.107
7,AGAATGAGTTTATTAAGATCAGGGAATTGCGGTC,2.08
8,GCTAGCATGCCATTTGGGTCACTCAATGACGGGC,0.372
9,AGAGCGAGGGCACGCTGAGTTGATAGCAGAGTAG,1.86
10,ATCTCTAGGTAAAGTTCAGTGATAGATCGATAGA,1.47
11,TCAGACAGGTGAAGGTAACTCTGGTACGCAGTCG,0.577
12,CCTACGGGGCCAAAAAGGTCATTGATGCCGATAA,5.88
13,ACTAGCAGGCCAAGATTGGGTCACTCAAACAAAG,0.16
14,TCTAGCAGGACAGAGGGTCACTCAAGAGGTACGG,1.39
15,ATCGAAAGGTCGTGAGGTGAGTATGCAGAAAGGC,3.57
16,CCTTACGGGTCACCCCAGGTTATAGCATCGGAGT,4.91
17,CTACCAAGGTGAACAAGTTCGTTGATTACTATTC,6.15
18,TAGACTAGGTCATTGGGCCAGTATAGTACGCATC,1.93
19,CAAACTAGGTCAGGGTCAAAGTCGGTTTGTGCCA,4.97
20,CCTAGCAGGTCAGGGTCACTCAAGCATTTCGCTT,4.13
